Screening results deposited in PubChem by National Center for Advancing Translational Sciences (NCATS).
A selection: hits, their analogues and other compounds. The true share with any hit is near 3%.
HEK293 viab: counter-screen for SNCA expression inhibitors: cell viability; hit rate 0.12% among 150,000; Potency, µM (doses to about 57.1 µM), inactives show at the top dose activity change, negative = cytotoxicity, hits mostly cytotoxic; HEK-293-SNCA-luc viability, GF-AFC fluorescence, 24 h;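 note: potency is the fitted concentration of half-maximal effect; 0% = DMSO-treated cells and -100% = medium-only wells without cells; nearly all actives have a fitted effect of over 30% in size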
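HEK-293-SNCA-luc cells (1500/well) plated 24 h, then exposed 24 h to a dilution series; GF-AFC added 30 min at 37C, fluorescence 405/540 nm; normalised to medium-only and DMSO wells, Hill fit.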
KDM5B inh: inhibitors of human KDM5B histone demethylase. Q9UGL1. KDM5B demethylase, FDH-coupled NADH fluorescence (FDH is formaldehyde dehydrogenase). Potency, µM (series often up to 57.7 µM), usual class: inhibitors. hit rate 2.6% among 220,000. AID 1347165; note: potency is the fitted concentration of half-maximal effect; 0% is about no effect; nearly all actives have a fitted effect of over 70% in size
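KDM5BΔAP (200 nM final) in 50 mM HEPES pH 7.5, 0.01% Tween-20 was preincubated 10 min at RT with compound over a concentration range. Substrate mix (H3K4me3 12.5 µM, α-KG 25 µM, Fe²⁺, ascorbate, NAD⁺, FDH) was added, and NADH fluorescence change over 30 min gave dose-response curves.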
IP6K1 inhibitor: blocks human inositol hexakisphosphate kinase 1 | Q92551 | IP6K1 kinase, ADP-Glo luminescence, 2 h; hits give low values | activity change, % (series mostly up to about 58 µM) | hit rate 0.81% among 140,000; in the data active = activity change below about -25%; note: % is set by controls: 0 for no effect and ±100 for the full control effect
Target sequence (Q92551 whole entry, looked up): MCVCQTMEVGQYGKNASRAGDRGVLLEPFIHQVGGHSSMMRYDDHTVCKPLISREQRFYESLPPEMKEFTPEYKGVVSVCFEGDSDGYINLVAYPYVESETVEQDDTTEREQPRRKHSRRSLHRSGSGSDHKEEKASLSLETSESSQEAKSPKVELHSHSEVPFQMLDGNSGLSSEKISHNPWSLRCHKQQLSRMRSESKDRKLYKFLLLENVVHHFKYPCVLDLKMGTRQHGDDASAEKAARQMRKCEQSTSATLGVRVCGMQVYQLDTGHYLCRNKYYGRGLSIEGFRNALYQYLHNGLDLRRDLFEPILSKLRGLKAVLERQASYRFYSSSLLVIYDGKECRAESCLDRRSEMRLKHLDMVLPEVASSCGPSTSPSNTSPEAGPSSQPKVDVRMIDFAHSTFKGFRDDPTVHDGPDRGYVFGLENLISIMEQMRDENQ
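ADP-Glo luminescence measures ADP made by human IP6K1 during a 2 h RT reaction with ATP/IP6 (mix at 1.3 mM/130 uM); top library doses 57.5 and 19.1 uM final.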
SNCA expr inhib: inhibitors of alpha-synuclein (SNCA) gene expression; Potency, µM (titrated, usually from 57.2 µM), without a hit: at the top dose activity change, negative = inhibition, hits mostly inhibitors; AID 1671194; HEK-293 SNCA-luciferase knock-in, luminescence, 24 h; hit rate 0.17% among 140,000;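 note: potency is the fitted concentration of half-maximal effect; plate controls were DMSO cells for no effect and cell-free wells for full effect; nearly all actives have a fitted effect of over 45% in size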
* = called active by the depositor; i = inactive; ? = inconclusive; / = no result shown; ! = not confirmed by another sample; [ ] = dose if it differs, or a comment. Unless noted, calls come from the whole dose curve; as a rule, active = well fitted curve in the direction sought with a large enough effect; inconclusive = small, poorly fitted or top-dose-only effect, or another doubt; inactive = no such curve, though single readings can be large; an effect the other way counts as inactive or inconclusive.

SMILES	HEK293 viab	KDM5B inh	IP6K1 inhibitor	SNCA expr inhib
CCNC(=O)OC1CCN(C(=O)c2cc3ccccc3s2)CC(=O)N(C)c2ccccc21 (stereo not drawn)	/	/	-8	/
CN(C)CCOc1ccc(C(=O)/C=C/c2ccc(C(=O)O)cc2)cc1	/	i	/	/
O=C(COC(=O)CCC(=O)c1ccc(Cl)cc1)NC1CCCCCCC1	/	i	/	/
Cn1ccc2c(C(=O)NCc3cccnc3)nc(-c3ccccc3C(F)(F)F)cc21	-21%[87.6 µM]	35µM*	3	-6%[87.6 µM]
COc1ccc(NC(=O)c2ccc3c(c2)NC(C)(CNc2ccccc2)CO3)cn1 (stereo not drawn)	-28%[87.6 µM]	i	5	?
CN1CCN(c2nccc3c(=O)cc(N(C)C4CCOCC4)oc23)CC1	9%[87.6 µM]	40µM*	-18	5%[87.6 µM]
COc1ccc(-c2ccnc(N[C@H]3CO[C@H]4[C@@H]3OC[C@@H]4NS(=O)(=O)c3ccc(NC(C)=O)cc3)n2)cc1	-10%	?	-18	-17%
CCc1nnc(CN(CC)C(=O)c2ccc3nc(-c4ccccc4)cn3c2)o1	3%	28µM*	-2	-15%
CN(Cc1ccc(Cl)c(Cl)c1)C(=O)c1ccc2c(c1)CCCN2S(C)(=O)=O	/	i	/	/
O=C(Nc1ccc(Cl)cc1Cl)c1ccc2cncn2c1	-2%[87.6 µM]	28µM*	-5	97%[87.6 µM]
c1cnc2nc(-c3c[nH]c4ccccc34)[nH]c2c1	-23%[87.6 µM]	35µM*!	0	184%[87.6 µM]
O=C(NC[C@H]1O[C@@H](CC(=O)N2CCN(c3ccccn3)CC2)[C@H](O)[C@@H]1O)NC1CCCCC1	-6%	25µM*	9	23%
Cc1nc2c(OCC(=O)c3ccccc3)cccn2c(=O)c1-c1cc(C)n(-c2ccc(Cl)cc2)n1	4%	16µM*	-2	?
O=C1Nc2ccc(-c3cccs3)cc2C(=O)N2CC[C@H](NS(=O)(=O)c3ccc(Cl)cc3)C[C@@H]12	-1%	32µM*	-5	-10%
Cc1cnc2c(C(=O)N[C@H](C3CCNCC3)C3CC(O)C3)cnn2c1 (stereo partly drawn)	8%	32µM*	-1	-12%
Cc1cc(SCC(=O)NC(=O)NCc2ccccc2)nc2ccccc12	/	i	/	/
COC(=O)N1CCC2(CC1)CC(c1cccc(C(F)(F)F)c1)=NO2	/	/	24	/
COC(=O)CNC(=O)c1nc(-c2cccc(C(F)(F)F)c2)c2cnccn12	-24%	28µM*	0	50%
CC(=O)C1=CCC2C3CC=C4CC(O)CCC4(C)C3CCC12C (stereo not drawn)	/	i	/	/
O=C(CCC1CCN(C(=O)c2ccccc2)CC1)NCCCN1CCCc2ccccc21	4%	10µM*	36	10%
O=C1CC(c2ccccc2)N(C(=O)CNC(=O)c2c[nH]c3ccccc23)CCCCCN1 (stereo not drawn)	-3%	28µM*	-5	77%
CCCCS(=O)(=O)c1oc(-c2ccc(F)cc2)nc1S(=O)(=O)c1ccccc1	14µM*	?	-13	?
Cc1cn2nc(-c3nc(C4CCCN(C(=O)c5ccc(C)s5)C4)no3)cc2c(=O)[nH]1 (stereo not drawn)	-2%	28µM*	-16	42%
Fc1cccc(Cc2noc(-c3nc(-c4ccccc4)no3)n2)c1	11%	i	-6	60%
O=C(NCc1nnc2n1C(C(=O)O)CC2)c1ccccc1 (stereo not drawn)	8%[87.6 µM]	100µM*	-1	11%[87.6 µM]
SMILES	HEK293 viab	KDM5B inh	IP6K1 inhibitor	SNCA expr inhib
CN1[C@@H](CCC(=O)N2CCN(c3ccccn3)CC2)CNC(=O)[C@@H]2[C@H]1CCN2Cc1cccs1	-7%	28µM*	11	-5%
COc1ccc(C(=O)NC2CCN(c3ccc4nnc(-c5ccccc5)n4n3)C2)cc1 (stereo not drawn)	/	/	3	/
COc1ccc(-c2nc3c(c(=O)[nH]2)CCN(C(=O)COc2ccccc2C)C3)cc1	-13%	25µM*	2	0%
O=C(NCCN1CCOCC1)c1ccc2nc(-c3ccccc3)cn2c1	8%	28µM*	1	-3%
CCc1cccc(C)c1NS(=O)(=O)c1cccc(C(F)(F)F)c1	/	i	/	/
CC1(COc2ccccc2)COc2ccc(C(=O)NCc3ccccc3)cc2N1 (stereo not drawn)	?	?	19	?
CCn1cnc2c1c(=O)n(CC(=O)Nc1ccc3c(c1)OCO3)c(=O)n2Cc1ccccc1	/	i	/	/
CC(C#N)(NC(=O)CSc1ccccn1)C1CC1 (stereo not drawn)	/	i	/	/
CN(C)c1cccc(-c2nccc3c(=O)cc(N(C)C4CCOCC4)oc23)c1	8%[87.6 µM]	28µM*	-18	?
CC1(C(=O)NCc2cnccn2)CCCc2cnc(NCc3ccccc3)nc21 (stereo not drawn)	8%[87.6 µM]	i	-2	-26%[87.6 µM]
COc1cccc(C(=O)NCCn2ccn3nc(-c4ccc(C)c(C)c4)cc3c2=O)c1OC	-7%	35µM*	-12	50%
CC1CCCN(C(=O)c2cc3ccc4cccnc4c3[nH]2)C1 (stereo not drawn)	?	i	-5	2.2µM*
Cc1ccc(-c2cc(-c3cccnc3)c3cncn3c2)cn1	-8%[87.6 µM]	35µM*	-8	8%[87.6 µM]
O=C1NC2(CCN([S+](=O)([O-])c3ccccc3)C2)COc2ccccc21 (stereo not drawn)	8%	i	10	4%
Cc1cc2c(-c3ccc(S(C)(=O)=O)cc3)nc(-c3c(C)noc3C)cc2[nH]1	-2%[87.6 µM]	35µM*	-19	55%[87.6 µM]
O=C(CCC[C@H]1NC[C@@H]2CC1CN(Cc1ccccc1)C2)N1CCCC1	-14%	i	-7	-10%
Cc1cc(C)c(Nc2ncnc3c2cnn3C)c(C)c1	4%	?	-1	-3%
COc1cccc(Nc2ncc(-c3c(C)noc3C)c3c2OCC3)c1	-2%[87.6 µM]	35µM*	-9	43%[87.6 µM]
COc1cc(C(=O)/C=C/c2ccc(SC)cc2)ccc1O	/	i	/	/
COCCN1C(=O)CS(=O)C12CCN(C(=O)c1ccc3cc[nH]c3c1)CC2 (stereo not drawn)	-4%	18µM*	-8	-20%
O=C(OCc1ccccc1)c1cc(=O)c2ccccc2o1	/	i	/	/
CC(OC(=O)/C=C/c1cccc2cccnc12)C(=O)NC(C)(C)C (stereo not drawn)	/	i	/	/
O=C(CCc1ccc(-c2ccc(Cl)cc2)[nH]1)N1CC[C@H](CO)[C@H](O)C1	-6%	?	-3	34%
Cc1cn2nc(C(=O)Nc3ccc(C(=O)NCCc4cccs4)cc3)cc2c(=O)[nH]1	-8%	25µM*	7	-24%
O=C(NC1CCN(Cc2ccc(-c3ccsc3)cc2)C1)c1ccccc1Cl (stereo not drawn)	-30%	/	-4	?
COc1ccccc1-c1nc(C(=O)N2CCN(c3ncccn3)CC2)n2ccncc12	7%	?	11	2%
O=C(NCc1ccccc1)C1(CCO)CCN(c2ncccn2)C1 (stereo not drawn)	0%	28µM*	3	13%
OCC1CN(c2ncccn2)CC12CCN(Cc1ccco1)CC2 (stereo not drawn)	7%	28µM*	16	25%
Cc1ccc2c(C(=O)NCCc3cccs3)cc(NC(=O)C3CCC3)cc2n1	-4%	?	12	-18%
COc1ccc(Nc2ccc3c(n2)CN(Cc2ccc(C(F)(F)F)cc2)C(=O)CO3)cn1	-24%	11µM*	-11	?
